Source: PubChem
sEH act – soluble epoxide hydrolase (human) activation. 0.04% of 91,000 active. activation, % at 2 µM. AID 717. purified human sEH enzymatic activity, activator screen. P34913; in the data active = activation above about 37%
Target sequence (P34913 whole entry, looked up): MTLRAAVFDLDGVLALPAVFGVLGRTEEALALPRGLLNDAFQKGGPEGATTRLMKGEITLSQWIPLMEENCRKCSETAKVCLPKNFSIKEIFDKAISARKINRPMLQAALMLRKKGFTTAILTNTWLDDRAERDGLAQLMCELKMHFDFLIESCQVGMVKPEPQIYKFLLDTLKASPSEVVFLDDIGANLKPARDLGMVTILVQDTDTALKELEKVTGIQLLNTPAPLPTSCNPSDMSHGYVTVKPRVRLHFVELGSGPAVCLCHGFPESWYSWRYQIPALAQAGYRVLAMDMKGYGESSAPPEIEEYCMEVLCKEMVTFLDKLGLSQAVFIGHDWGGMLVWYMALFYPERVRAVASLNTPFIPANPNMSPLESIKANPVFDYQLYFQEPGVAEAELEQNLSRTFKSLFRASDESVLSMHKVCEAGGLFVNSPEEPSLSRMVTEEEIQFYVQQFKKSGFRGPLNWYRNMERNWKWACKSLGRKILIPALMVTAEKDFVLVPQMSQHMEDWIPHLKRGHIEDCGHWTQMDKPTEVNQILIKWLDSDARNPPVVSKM
CYP2C19 inh – blocks human cytochrome P450 2C19; P33261; CYP2C19 Supersomes, luciferin-H EGE luminescence, 30 min; inhibition, % at 5 µM; 21% of 96,000 active;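 active = CYP2C19 inhibition above a set limit at 5 µM in the primary screen, cut at about 50% in these data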;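 also: plate controls were negative control wells for no effect and 2.5 mM tranylcypromine positive control for full effect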
CYP2C9 inh – blocks human cytochrome P450 2C9; P11712; CYP2C9 Supersomes, luciferin-H conversion, luminescence; inhibition, % at 5 µM; 20% of 96,000 active; AID 777;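 active = blocking of liver enzyme CYP2C9 beyond about 50% at 5 µM, limit read from the data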
CYP2C9 act – CYP2C9 (human) activation | activation factor at 5 µM | AID 1024 | P11712 | recombinant CYP2C9, luciferin-H conversion, luminescence; stronger effect = higher value; factor 1 = untreated enzyme, 0 = blocked | 1.4% of 96,000 active;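 active = activation factor of 2 or more for CYP2C9 at a 5 µM dose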;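 also: 0 = sulfaphenazole-blocked wells and 1 = vehicle-only wells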
sEH inhibitor – soluble epoxide hydrolase (human) inhibition; P34913; recombinant human sEH enzymatic activity assay; inhibition, % at 2 µM; 0.34% of 91,000 active; AID 707; in the data active = inhibition above about 80%
CYP2C19 activ – activators of human cytochrome P450 2C19. recombinant CYP2C19, luciferin-H EGE luminescence; stronger effect = higher value; 0 = fully inhibited enzyme, 1 = untreated enzyme. AID 1025. P33261. activation factor at 5 µM. 96,000 tested, under 10 active;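 active = activation factor of at least 2 at 5 µM in the primary screen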;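 also: 0 = wells with 2.5 mM tranylcypromine and 1 = vehicle-only wells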
* hit, by the source's call. The list is not random: actives were taken first. Their share in the collection is about 27%.

What do the screens show for `c1cc2c3c(cccc3c1)C(N1CCN(C3=Nc4cccc5cccc3c45)CC1)=N2`?
sEH act: -4.0; sEH inhibitor: 3.3

How did CC(C)Oc1ccc(C(=O)NCc2cccs2)cc1 do in these assays?
sEH act: -11.9; CYP2C19 inh: 70.5*; CYP2C9 inh: 31.9; CYP2C9 act: 0.7; sEH inhibitor: 12.7; CYP2C19 activ: 0.3

Results for Cc1occc1C(=O)Nc1cccc(C(=O)NCc2ccccc2)c1 ?
sEH act: -9.7; CYP2C19 inh: 68.3*; CYP2C9 inh: 93.2*; CYP2C9 act: 0.1; sEH inhibitor: 9.9; CYP2C19 activ: 0.3

Results for Cc1ccc(O)c(C(=O)c2cnn(C(=O)Cc3csc(C)n3)c2)c1 ?
CYP2C19 inh: 28.5; CYP2C9 inh: 77.3*; CYP2C9 act: 0.2; CYP2C19 activ: 0.7

Results for Cc1cc(C)n(C(=O)C23CC4CC(CC(C4)C2)C3)n1 ?
sEH act: 10.8; CYP2C19 inh: -3.4; CYP2C9 inh: 3.1; CYP2C9 act: 1; sEH inhibitor: -11.4; CYP2C19 activ: 1

Results for COc1cccc(C2=NO[C@@H]3C(=O)N(c4ccc5c(c4)OCCO5)C(=O)[C@H]23)c1OC ?
sEH act: 3.2; CYP2C19 inh: 1.5; CYP2C9 inh: 12.7; CYP2C9 act: 0.9; sEH inhibitor: -1.5; CYP2C19 activ: 1

Results for CC(Sc1ccc2c(c1)OCCO2)C(=O)Nc1ccc2c(c1)OCO2 (stereo not given) ?
CYP2C19 inh: 100.3*; CYP2C9 inh: 90.5*; CYP2C9 act: 0.1; CYP2C19 activ: 0

Results for O=C(Nc1ccc(O)c(C(=O)O)c1)c1ccc2c(c1)C(=O)N(CC1CCCO1)C2=O (stereo not given) ?
CYP2C19 inh: 1.5; CYP2C9 inh: 65.5*; CYP2C9 act: 0.3; CYP2C19 activ: 1

Results for CN(C)c1ccc(/C=N/N=C2/NC(=O)/C(=C/c3ccc([N+](=O)[O-])cc3)S2)cc1 ?
sEH act: 12.7; CYP2C19 inh: 6.9; CYP2C9 inh: -19.0; CYP2C9 act: 1.2; sEH inhibitor: -9.6; CYP2C19 activ: 0.9

Results for OC(CN1C2=NCCN2c2ccccc21)c1ccc2c(c1)OCO2 (stereo not given) ?
CYP2C19 inh: 12.5; CYP2C9 inh: 15.0; CYP2C9 act: 0.8; CYP2C19 activ: 0.9

Results for CC(C)C(C(=O)Nc1sc2c(c1C#N)CCCCC2)N1C(=O)c2ccccc2C1=O (stereo not given) ?
sEH act: 4.5; CYP2C19 inh: 34.7; CYP2C9 inh: 63.6*; CYP2C9 act: 0.4; sEH inhibitor: -5.8; CYP2C19 activ: 0.7

How did COC(=O)c1ccc(COc2cccc(OC)c2)o1 do in these assays?
sEH act: 9.3; CYP2C19 inh: 47.2; CYP2C9 inh: 11.1; CYP2C9 act: 0.9; sEH inhibitor: -9.6; CYP2C19 activ: 0.5

What do the screens show for `CCCCOc1c(Br)cc(/C=C2\N=C(C)OC2=O)cc1OCC`?
sEH act: 0.6; CYP2C19 inh: 5.5; CYP2C9 inh: 15.4; CYP2C9 act: 0.8; sEH inhibitor: -1.8; CYP2C19 activ: 0.9

Results for CCNC(=S)NNC(=O)c1cc(-c2ccccc2C)nc2ccccc12 ?
sEH act: -5.5; CYP2C19 inh: -0.3; CYP2C9 inh: 60.0*; CYP2C9 act: 0.4; sEH inhibitor: 6.6; CYP2C19 activ: 1

Results for Cc1csc(NC(=O)C(NS(=O)(=O)c2ccc(Br)s2)c2ccccc2)n1 (stereo not given) ?
sEH act: 5.0; CYP2C19 inh: 14.0; CYP2C9 inh: 22.0; CYP2C9 act: 0.8; sEH inhibitor: -2.2; CYP2C19 activ: 0.9

Results for COc1cccc(C(=O)Nc2ccccc2N2CCOCC2)c1 ?
sEH act: -3.9; CYP2C19 inh: 62.0*; CYP2C9 inh: 53.0*; CYP2C9 act: 0.5; sEH inhibitor: 7.5; CYP2C19 activ: 0.4

Results for O=C(c1ccco1)N1CCN(C(=O)c2oc(=O)c3ccccc3c2-c2ccccc2)CC1 ?
sEH act: 2.6; CYP2C19 inh: 48.8; CYP2C9 inh: 59.9*; CYP2C9 act: 0.4; sEH inhibitor: -0.8; CYP2C19 activ: 0.5

What do the screens show for `O=C(Cc1ccccc1)Nc1c(C(=O)N2CCOCC2)cnn1-c1ccccc1`?
sEH act: 0.8; CYP2C19 inh: -6.5; CYP2C9 inh: -6.0; CYP2C9 act: 1.1; sEH inhibitor: -1.1; CYP2C19 activ: 1.1

How did Cc1cccc(NC(=O)COC(=O)CNC(=O)C2CCCCC2)c1 do in these assays?
sEH act: -6.2; CYP2C19 inh: 25.1; CYP2C9 inh: 23.9; CYP2C9 act: 0.8; sEH inhibitor: 5.3; CYP2C19 activ: 0.7

Results for Cc1cccc(C(=O)CC(=O)c2cc(Cl)ccc2O)c1 ?
sEH act: 2.9; CYP2C19 inh: 32.0; CYP2C9 inh: 79.0*; CYP2C9 act: 0.2; sEH inhibitor: -4.4; CYP2C19 activ: 0.7

What do the screens show for `COc1cccc(C(=O)CSc2nnnn2C)c1`?
sEH act: 12.6; CYP2C19 inh: 71.8*; CYP2C9 inh: 0.7; CYP2C9 act: 1; sEH inhibitor: -10.7; CYP2C19 activ: 0.3

What do the screens show for `CCOc1ccccc1NC(=O)C(=O)NCC1CCCN1CC` (stereo not given)?
sEH act: 2.1; CYP2C19 inh: -1.2; CYP2C9 inh: 0.9; CYP2C9 act: 1; sEH inhibitor: 0.2; CYP2C19 activ: 1

Results for O=c1c2nnn(Cc3ccccc3)c2ncn1-c1ccccc1 ?
sEH act: -1.2; CYP2C19 inh: -0.6; CYP2C9 inh: -38.5; CYP2C9 act: 1.4; sEH inhibitor: -2.2; CYP2C19 activ: 1

Results for O=C(NN=C1CCCC1)C(=O)Nc1cccc(C(F)(F)F)c1 ?
sEH act: -1.6; CYP2C19 inh: 3.4; CYP2C9 inh: -22.3; CYP2C9 act: 1.2; sEH inhibitor: 2.4; CYP2C19 activ: 1

What do the screens show for `CCCCOCCCNC(=O)CN1C(=O)c2ccccc2C1=O`?
sEH act: 6.9; CYP2C19 inh: -5.8; CYP2C9 inh: -8.7; CYP2C9 act: 1.1; sEH inhibitor: -5.4; CYP2C19 activ: 1.1

What do the screens show for `Nc1ccc(S(=O)(=O)N2CCCC2)cc1`?
sEH act: 8.4; CYP2C19 inh: -8.6; CYP2C9 inh: -33.9; CYP2C9 act: 1.3; sEH inhibitor: -9.6; CYP2C19 activ: 1.1

How did Clc1ccc(OCc2nc(-c3ccncc3)no2)cc1 do in these assays?
sEH act: 3.5; CYP2C19 inh: 95.4*; CYP2C9 inh: 94.6*; CYP2C9 act: 0.1; sEH inhibitor: -3.4; CYP2C19 activ: 0

Results for CCC(SC1=N/C(=C/c2ccccc2OC)C(=O)N1c1ccccc1)C(=O)Nc1cc(C)on1 (stereo not given) ?
sEH act: 0.8; CYP2C19 inh: 24.1; CYP2C9 inh: 67.4*; CYP2C9 act: 0.3; sEH inhibitor: 1.7; CYP2C19 activ: 0.8
